Bioassay records deposited in PubChem by several laboratories.
Compounds with a hit are over-represented: about 3.3% of the library has one in this group of screens.
Wnt act: Wnt/beta-catenin pathway activators, primary screen, cell-based, plate reader, single point; Wnt/beta-catenin reporter cell assay, activator; activation, % at 9.35 µM; hit rate 1.2% among 300,000; AID 743398, 2014; in the data active = activation above about 30%, passing the limit was not always enough; inconclusive = no clear call, values can overlap the other calls
MITF act: activators of MITF-driven TRPM1 promoter reporter, primary screen, cell-based, SK-MEL-5, luciferase, single point; SK-MEL-5 TRPM1-promoter luciferase, 24 h; % of positive control, neutral wells = 0; activation, % at 12.5 µM; hit rate 0.75% among 300,000; AID 588334, 2011;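 active = mean activation of at least 80% with every replicate also reaching 80%; inconclusive = mean reaches 80% but some replicate falls short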
FXN GAA850 act: FXN promoter activators, primary screen, cell-based, luciferase luminescence, HEK293 lucGAA850; AID 540364, 2011; activation, % at 6 µM; HEK293 lucGAA850 FXN promoter luciferase reporter, 24 h; percent of 10 µM SAHA response; hit rate 0.56% among 360,000;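 active = activation above the average of all compounds screened plus 3 SD, cutoff fixed separately per campaign, cut at about 7.5% in these data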
esBAF inh: Bmi1 luciferase reporter increase in mESCs, primary screen, esBAF inhibitor project, mouse ES cells, Bmi1 luciferase knock-in, single point | reporter increase, % at 12.5 µM | hit rate 2% among 350,000 | 24 h; 100% = twice the neutral-well signal; in the data active = activation above about 40%; inconclusive = no clear call, values can overlap the other calls;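 note: a rise in the Bmi1 reporter signal indicates esBAF inhibition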
C2C12 statin: suppressors of statin myotoxicity in C2C12 myotubes, primary screen, cell-based, single point, plate reader | C2C12 myotubes + simvastatin, ATP luminescence, 48 h; scaled: DMSO 0, geranylgeraniol control 100 | rescue of ATP level, % at 7.49 µM | hit rate 0.78% among 330,000 | AID 602340, 2012;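 active = mean ATP rescue above about 67%, or every replicate alone reaching that limit, limit read from the data, passing the limit was not always enough; inconclusive = no clear call, values can overlap the other calls; inactive = mean under the limit and some replicate under it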;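 note: myotubes were challenged with 10 µM simvastatin during compound exposure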
A number is an active result; 0 = inactive; ? = inconclusive; - = no result given; ! = not active in a repeat.

SMILES	Wnt act	MITF act	FXN GAA850 act	esBAF inh	C2C12 statin
O=C1CN=C(c2cc([N+](=O)[O-])ccc2Cl)c2cc([N+](=O)[O-])ccc2N1	47	-	0	0	0
CC12CCC(=O)C=C1CCC1C2CCC2(C)C(O)CCC12 (stereo unspecified)	0	0	0	0	0
O=C1OCCC1C(=O)c1ccccc1 (stereo unspecified)	0	-	0	-	-
O=C(c1ccccc1)C1NC1c1ccccc1 (stereo unspecified)	0	0	0	49	0
O=C1c2ccccc2-c2cc3ccccc3cc21	46	0	0	-	-
CC=Cc1ccc2n(c1=O)C[C@H]1[C@H](CO)[C@@H](C(=O)N(C)C)[C@@H]2N1C (mixture of isomers)	-	-	-	0	0
O=C1CN=C(c2ccccc2)c2cc([N+](=O)[O-])ccc2N1	0	0	0	0	0
c1ccc(CN2CCc3nc4ccccc4cc3C2)cc1	0	-	0	53	0
O=C(NC1(C(F)(F)F)Oc2ccccc2O1)N1CCC2(CC1)OCCO2	-	0	0	0	101
CCC(=O)N1[C@@H]2c3ccc(-c4ccc(F)cc4)c(=O)n3C[C@H]1[C@H](CO)[C@H]2C(=O)OC	-	-	-	0	0
COc1ccc(C[C@H]2NC[C@H](O)[C@H]2OC(C)=O)cc1	0	0	0	0	79
Cc1ccc(-c2nn(Cc3ccccc3)cc2C(=O)O)cc1	0	0	0	0	0
Oc1ccc2c3c1O[C@H]1c4[nH]c5c(c4CC4(O)C(C2)N(CC2CC2)CCC314)CC1(O)[C@H]2Cc3ccc(O)c4c3[C@@]1(CCN2CC1CC1)C5O4 (stereo partly specified)	0	-	-	-	-
COc1ccc(C2=NCc3nnc(C)n3-c3ccc(Cl)cc32)cc1Cl	0	0	0	0	98
CN(C)C(=O)Oc1ccc2c(c1)O/C(=C\c1ccc(Cl)cc1)C2=O	0	104	0	?	0
COc1cc(CC2C(=O)N(C)C(=O)N(C)C2=O)ccc1OCc1ccccc1	0	0	0	46	0
C[C@]12CC[C@H]3[C@@H](CCC4=CC(=O)CC[C@@]43C)[C@@H]1CC[C@@H]2O	33!	0	0	0	0
COc1ccc(-c2cc(=NCC(=O)O)c3ccccc3o2)cc1	-	0	0	47	0
Cc1nn(CC(C)C)c(Cl)c1C(=O)NC1CCC(C)CC1 (stereo unspecified)	0	96	0	66	0
O=C1N(c2ccc(Cl)cc2)C(c2cccnc2)N2CCCN12 (stereo unspecified)	0	0	0	-	-
O=C(O)[C@H]1[C@H](CO)[C@H]2Cn3c(ccc(-c4cccnc4)c3=O)[C@@H]1N2S(=O)(=O)c1ccccc1F	-	-	-	0	0
CC12CN3CC(C)(CN(C1)C3c1cccnc1)C2=O (stereo unspecified)	0	0	0	0	123
O=[N+]([O-])c1ccccc1CNCCc1c[nH]c2ccccc12	0	0	0	0	0
Cc1cc(C(=O)OCC(=O)Nc2ccccc2F)c(C)n1C1CC1	0	85	0	57	0
N=c1n(CCO)c2ccccc2n1Cc1ccccc1	-	0	0	0	86
SMILES	Wnt act	MITF act	FXN GAA850 act	esBAF inh	C2C12 statin
C[C@H](CO)N1C[C@H](C)[C@H](CN(C)C(=O)Oc2cccc3ccccc23)OCc2cn(nn2)CCCC1=O	-	-	-	0	0
O=C(NC1(C(F)(F)F)Oc2ccc(Cl)cc2O1)N1CCC2(CC1)OCCO2 (stereo unspecified)	-	0	0	0	0
Cc1ccc(-c2nn(Cc3ccccc3)cc2C=O)cc1	55	0	0	-	-
COc1ccc(C#Cc2ccc([C@@H]3[C@H](CO)N4CCCCN(C(=O)Cc5ccccc5)C[C@@H]34)cc2)cc1	-	-	-	0	0
Cc1ccc(-c2nn(Cc3ccccc3)cc2C=O)cc1C	0	0	0	88	0
COc1ccccc1C1=NCc2nnc(C)n2-c2ccc(Cl)cc21	0	0	0	-	-
COC(=O)[C@@H]1[C@@H](CO)[C@@H]2Cn3c(ccc(-c4ccccc4)c3=O)[C@H]1N2CCc1ccccc1	-	-	-	0	0
Cc1ccc(Cn2cc(C=O)c(-c3ccc(F)cc3)n2)cc1	0	0	0	0	0
CC(=O)c1ccc(-c2ccccc2)cc1	0	0	0	34	-
C=COCCn1c(C)c(C(C)=O)c2cc(O)ccc21	0	0	0	0	113
CN(C)C1C(=O)C(C(N)=O)=C(O)C2(O)C(=O)C3=C(O)c4c(O)cccc4C(C)(O)C3CC12 (stereo unspecified)	-	0	17	0	0
O=C(O)[C@@H]1[C@@H](CO)[C@@H]2Cn3c(ccc(-c4ccncc4)c3=O)[C@H]1N2C(=O)C1CCC1	-	-	-	0	0
COC(=O)C[C@H]1CC[C@@H]2NC[C@H](O)COC[C@H]2O1	-	-	-	0	0
COC(=O)[C@@H]1[C@@H](CO)[C@@H]2Cn3c(ccc(-c4ccccc4F)c3=O)[C@H]1N2Cc1ccccc1	-	-	-	0	0
Oc1cc(O)cc(/C=C/c2ccc(O)cc2O)c1	-	94	0	0	0
C=CCn1c(O)c(C(C)=NCCCO)c(=O)[nH]c1=O	-	0	0	0	108
Cc1c(C(=O)O)cc(-c2ccccc2)n1Cc1ccccc1	0	0	0	0	0
O=[N+]([O-])c1ccccc1CNCCc1ccc(F)cc1	-	0	0	41	0
CCCNC(=O)N1[C@@H]2c3ccc(-c4ccccc4OC)c(=O)n3C[C@H]1[C@H](CO)[C@H]2C(=O)O	-	-	-	0	0
O=C1/C(=C/c2ccccc2)C[C@@]2(O)[C@H]3Cc4ccc(O)c5c4[C@@]2(CCN3CC2CC2)C1O5 (stereo partly specified)	-	0	0	54	0
C[C@H]1C[C@@H](C)C(=O)[C@@H]([C@H](O)CC2CC(=O)NC(=O)C2)C1	0	-	0	0	171
CC#CP(=O)(OC)C(O)(CF)c1ccccc1 (stereo unspecified)	0	0	0	0	105
CCC12CN3CC(CC)(CN(C1)C3c1cccnc1)C2=O (stereo unspecified)	-	0	0	0	137
COC(=O)[C@H]1[C@H](CO)[C@H]2Cn3c(ccc(-c4cccc(OC)c4)c3=O)[C@@H]1N2CC1CC1	-	-	-	0	0
O=C(O)[C@H]1[C@H](CO)[C@H]2Cn3c(ccc(-c4ccncc4)c3=O)[C@@H]1N2C(=O)C1CC1	-	-	-	0	0
Cc1nn(Cc2ccccc2Cl)c(Cl)c1C(=O)OCC(=O)NC(=O)NC1CCCCC1	0	0	0	-	-
CC(=O)c1c(C)n(CCCOC(C)C)c2ccc(O)cc12	-	0	0	0	0
CN(C)C(=O)Oc1ccc2c(c1)O/C(=C\c1cccc(Cl)c1)C2=O	0	0	0	?	0
CC1(C)C2([N+](=O)[O-])CN3CC1([N+](=O)[O-])CN(C2)C3c1cccnc1 (stereo unspecified)	0	-	0	0	0
